# Source: the supplement of paper PMC8728848
# Many of the other results were omitted from the sample, so the strongest signals are more common in it than they were.
# B1: Gal 2 (Canis lupus) (protein)
# chain: MSGKFEVMNMDMKLGGTLKIKGKIAGDADGFVINLGQGSDKLNLHFNPRFHESVIVCNSRNWGQEQRDKHMCFSPGSEVKFTVTFENDGFKVKLPDGHQLTFPNRLGHSHLSYLGVQGGLKVSSFKIE
# Tests used:
# Assay in all cases: glycan array binding signal (z-score within array); higher = stronger binding
# Conditions in all cases: glycan notation: IUPAC condensed, linker removed
# [1] = target: Fuc(a1-2)Gal(b1-3)GalNAc(b1-4)[Neu5Ac(a2-3)]Gal(b1-4)Glc
# In short: (§1)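 Columns mapping to the same glycan were averaged after glycan names were converted to IUPAC-condensed notation. The data come from 3228 arrays in the Consortium for Functional Glycomics database, limited to those with an available protein sequence. Binding is reported as a within-array Z-score averaged across arrays of one protein sequence and across linkers.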
# [2] = target: Fuc(a1-2)Gal(b1-3)[Fuc(a1-4)]GlcNAc(b1-3)[Fuc(a1-3)[Gal(b1-4)]GlcNAc(b1-6)]Gal(b1-4)Glc
# In short: as §1
# [3] = target: Fuc(a1-2)Gal(b1-4)GlcNAc(b1-2)Man(a1-3)[Fuc(a1-2)Gal(b1-4)GlcNAc(b1-2)Man(a1-6)]Man(b1-4)GlcNAc(b1-4)GlcNAc
# In short: as §1
# [4] = target: Fuc(a1-2)Gal(b1-4)GlcNAc(b1-2)Man(a1-3)[Fuc(a1-2)Gal(b1-4)GlcNAc(b1-2)Man(a1-6)]Man(b1-4)GlcNAc(b1-4)[Fuc(a1-6)]GlcNAc
# In short: as §1
# [5] = target: Fuc(a1-2)Gal(b1-4)GlcNAc(b1-3)Gal(b1-4)GlcNAc(b1-3)Gal(b1-4)GlcNAc
# In short: as §1
# [6] = target: Fuc(a1-2)Gal(b1-4)[Fuc(a1-3)]GlcNAc(b1-2)Man(a1-3)[Fuc(a1-2)Gal(b1-4)[Fuc(a1-3)]GlcNAc(b1-2)Man(a1-6)]Man(b1-4)GlcNAc(b1-4)GlcNAc
# In short: as §1
# [7] = target: Fuc(a1-2)Gal(b1-4)[Fuc(a1-3)]GlcNAc(b1-3)GalNAc
# In short: as §1
# [8] = target: Fuc(a1-2)[Gal(a1-3)]Gal(b1-4)GlcNAc
# In short: as §1
# [9] = target: Fuc(a1-2)[Gal(a1-3)]Gal(b1-4)GlcNAc(b1-2)Man(a1-3)[Fuc(a1-2)[Gal(a1-3)]Gal(b1-4)GlcNAc(b1-2)Man(a1-6)]Man(b1-4)GlcNAc(b1-4)GlcNAc
# In short: as §1
# [10] = target: Fuc(a1-2)[Gal(a1-3)]Gal(b1-4)GlcNAc(b1-2)Man(a1-3)[Fuc(a1-2)[Gal(a1-3)]Gal(b1-4)GlcNAc(b1-2)Man(a1-6)]Man(b1-4)GlcNAc(b1-4)[Fuc(a1-6)]GlcNAc
# In short: as §1
# [11] = target: Fuc(a1-2)[Gal(a1-3)]Gal(b1-4)[Fuc(a1-3)]GlcNAc(b1-3)GalNAc
# In short: as §1
# [12] = target: Fuc(a1-2)[GalNAc(a1-3)]Gal
# In short: as §1
# [13] = target: Fuc(a1-2)[GalNAc(a1-3)]Gal(b1-3)GalNAc(a1-3)[Fuc(a1-2)]Gal(b1-4)GlcNAc
# In short: as §1
# [14] = target: Gal(a1-3)Gal(b1-3)GlcNAc(b1-2)Man(a1-3)[Gal(a1-3)Gal(b1-3)GlcNAc(b1-2)Man(a1-6)]Man(b1-4)GlcNAc(b1-4)GlcNAc
# In short: as §1
# [15] = target: Gal(a1-3)Gal(b1-4)[Fuc(a1-3)]GlcNAc(b1-2)Man(a1-3)[Gal(a1-3)Gal(b1-4)[Fuc(a1-3)]GlcNAc(b1-2)Man(a1-6)]Man(b1-4)GlcNAc(b1-4)GlcNAc
# In short: as §1
# [16] = target: Gal(b1-3)GlcNAc(b1-2)Man(a1-3)[Gal(b1-3)GlcNAc(b1-2)Man(a1-6)]Man(b1-4)GlcNAc(b1-4)GlcNAc
# In short: as §1
# [17] = target: Gal(b1-3)GlcNAc(b1-2)Man(a1-3)[Gal(b1-3)GlcNAc(b1-2)Man(a1-6)]Man(b1-4)GlcNAc(b1-4)[Fuc(a1-6)]GlcNAc
# In short: as §1
# [18] = target: Gal(b1-3)[Fuc(a1-4)]GlcNAc(b1-3)Gal(b1-4)GlcNAc
# In short: as §1
# [19] = target: Gal(b1-3)[Neu5Ac(a2-6)]GlcNAc(b1-6)Gal(b1-4)Glc
# In short: as §1
# [20] = target: Gal(b1-4)GlcNAc(b1-3)Gal(b1-4)GlcNAc
# In short: as §1
# Gal4S(b1-4)GlcNAc = target: Gal4S(b1-4)GlcNAc
# In short: as §1
# Gal6S(b1-3)GlcNAc = target: Gal6S(b1-3)GlcNAc
# In short: as §1
# [21] = target: GalNAc(b1-3)Gal(a1-6)Gal(b1-4)Glc
# In short: as §1
# GalNAc(b1-4)GlcNAc = target: GalNAc(b1-4)GlcNAc
# In short: as §1
# GlcA(b1-3)GlcNAc = target: GlcA(b1-3)GlcNAc
# In short: as §1
# [22] = target: GlcNAc(a1-4)Gal(b1-4)GalNAc
# In short: as §1
# [23] = target: GlcNAc(a1-4)Gal(b1-4)GlcNAc(b1-3)Gal(b1-4)[Fuc(a1-3)]GlcNAc(b1-3)Gal(b1-4)[Fuc(a1-3)]GlcNAc
# In short: as §1
# [24] = target: GlcNAc(b1-4)[GlcNAc(b1-6)]GalNAc
# In short: as §1
# Man(a1-3)[Man(a1-6)]Man = target: Man(a1-3)[Man(a1-6)]Man
# In short: as §1
# [25] = target: Neu5Ac(a2-3)Gal(b1-3)[Neu5Ac(a2-3)Gal(b1-4)]GlcNAc
# In short: as §1
binder,measurement,setting,value
B1,glycan array binding signal (z-score),[1],-0.028
same,glycan array binding signal (z-score),[2],0.019
same,glycan array binding signal (z-score),[3],1.43
same,glycan array binding signal (z-score),[4],0.046
same,glycan array binding signal (z-score),[5],-0.156
same,glycan array binding signal (z-score),[6],0.795
same,glycan array binding signal (z-score),[7],0.409
same,glycan array binding signal (z-score),[8],0.681
same,glycan array binding signal (z-score),[9],15.5
same,glycan array binding signal (z-score),[10],6.28
same,glycan array binding signal (z-score),[11],0.088
same,glycan array binding signal (z-score),[12],-0.339
same,glycan array binding signal (z-score),[13],-0.173
same,glycan array binding signal (z-score),[14],0.082
same,glycan array binding signal (z-score),[15],0.339
same,glycan array binding signal (z-score),[16],0.14
same,glycan array binding signal (z-score),[17],0.051
same,glycan array binding signal (z-score),[18],0.099
same,glycan array binding signal (z-score),[19],-0.068
same,glycan array binding signal (z-score),[20],-0.157
same,glycan array binding signal (z-score),Gal4S(b1-4)GlcNAc,1.7
same,glycan array binding signal (z-score),Gal6S(b1-3)GlcNAc,-0.457
same,glycan array binding signal (z-score),[21],0.131
same,glycan array binding signal (z-score),GalNAc(b1-4)GlcNAc,-0.029
same,glycan array binding signal (z-score),GlcA(b1-3)GlcNAc,2.91
same,glycan array binding signal (z-score),[22],-0.278
same,glycan array binding signal (z-score),[23],1.2
same,glycan array binding signal (z-score),[24],-0.114
same,glycan array binding signal (z-score),Man(a1-3)[Man(a1-6)]Man,0.15
same,glycan array binding signal (z-score),[25],-0.369
